Our source for the binding signal values is PMC9911399, “Two distinct binding modes provide the RNA-binding protein RbFox with extraordinary sequence specificity”.

B1: UAACCGC (DNA:RNA)
RNA: GGGAGACCGGAAUUCAGAUUGUCCUAACCGCUUAAAUCCCGUCGUAGCCACCA
DNA 1: CAATCTGAATTCCGGTCTCCC
DNA 2: TGGTGGCTACGACGGGATT
B2: CAACUUU (DNA:RNA)
RNA: B1 RNA with U25C, C29U, G30U, C31U
DNA 1: CAATCTGAATTCCGGTCTCCC
DNA 2: TGGTGGCTACGACGGGATT
B3: UUGCAAU (DNA:RNA)
RNA: B1 RNA with A26U, A27G, C29A, G30A, C31U
DNA 1: CAATCTGAATTCCGGTCTCCC
DNA 2: TGGTGGCTACGACGGGATT
B4: CACCGUG (DNA:RNA)
RNA: B1 RNA with U25C, A27C, C29G, G30U, C31G
DNA 1: CAATCTGAATTCCGGTCTCCC
DNA 2: TGGTGGCTACGACGGGATT
B5: AGUCCAG (DNA:RNA)
RNA: B1 RNA with U25A, A26G, A27U, G30A, C31G
DNA 1: CAATCTGAATTCCGGTCTCCC
DNA 2: TGGTGGCTACGACGGGATT
B6: AGGCAGA (DNA:RNA)
RNA: B1 RNA with U25A, A26G, A27G, C29A, C31A
DNA 1: CAATCTGAATTCCGGTCTCCC
DNA 2: TGGTGGCTACGACGGGATT
B7: AGAGAAG (DNA:RNA)
RNA: B1 RNA with U25A, A26G, C28G, C29A, G30A, C31G
DNA 1: CAATCTGAATTCCGGTCTCCC
DNA 2: TGGTGGCTACGACGGGATT
B8: GGAGUUU (DNA:RNA)
RNA: B1 RNA with U25G, A26G, C28G, C29U, G30U, C31U
DNA 1: CAATCTGAATTCCGGTCTCCC
DNA 2: TGGTGGCTACGACGGGATT
B9: GUCCGGG (DNA:RNA)
RNA: B1 RNA with U25G, A26U, A27C, C29G, C31G
DNA 1: CAATCTGAATTCCGGTCTCCC
DNA 2: TGGTGGCTACGACGGGATT
B10: GGGUUGU (DNA:RNA)
RNA: B1 RNA with U25G, A26G, A27G, C28U, C29U, C31U
DNA 1: CAATCTGAATTCCGGTCTCCC
DNA 2: TGGTGGCTACGACGGGATT
B11: ACCGGGU (DNA:RNA)
RNA: B1 RNA with U25A, A26C, A27C, C28G, C29G, C31U
DNA 1: CAATCTGAATTCCGGTCTCCC
DNA 2: TGGTGGCTACGACGGGATT
B12: GGGUUUG (DNA:RNA)
RNA: GGGAGACCGGAAUUCAGAUUGUCCGGGUUUGUUAAAUCCCGUCGUAGCCACCA
DNA 1: CAATCTGAATTCCGGTCTCCC
DNA 2: TGGTGGCTACGACGGGATT
B13: GGGUUUU (DNA:RNA)
RNA: B12 RNA with G31U
DNA 1: CAATCTGAATTCCGGTCTCCC
DNA 2: TGGTGGCTACGACGGGATT
B14: CGGGUUU (DNA:RNA)
RNA: B12 RNA with G25C, U28G, G31U
DNA 1: CAATCTGAATTCCGGTCTCCC
DNA 2: TGGTGGCTACGACGGGATT
B15: GUUUGGG (DNA:RNA)
RNA: B12 RNA with G26U, G27U, U29G, U30G
DNA 1: CAATCTGAATTCCGGTCTCCC
DNA 2: TGGTGGCTACGACGGGATT
B16: GGGAGUU (DNA:RNA)
RNA: B12 RNA with U28A, U29G, G31U
DNA 1: CAATCTGAATTCCGGTCTCCC
DNA 2: TGGTGGCTACGACGGGATT
B17: GUCGGGU (DNA:RNA)
RNA: B12 RNA with G26U, G27C, U28G, U29G, U30G, G31U
DNA 1: CAATCTGAATTCCGGTCTCCC
DNA 2: TGGTGGCTACGACGGGATT
B18: GGGGAGU (DNA:RNA)
RNA: B12 RNA with U28G, U29A, U30G, G31U
DNA 1: CAATCTGAATTCCGGTCTCCC
DNA 2: TGGTGGCTACGACGGGATT
B19: CCGGGUU (DNA:RNA)
RNA: B12 RNA with G25C, G26C, U28G, U29G, G31U
DNA 1: CAATCTGAATTCCGGTCTCCC
DNA 2: TGGTGGCTACGACGGGATT
B20: UAAUAUG (DNA:RNA)
RNA: B12 RNA with G25U, G26A, G27A, U29A
DNA 1: CAATCTGAATTCCGGTCTCCC
DNA 2: TGGTGGCTACGACGGGATT
B21: AGGACGU (DNA:RNA)
RNA: B12 RNA with G25A, U28A, U29C, U30G, G31U
DNA 1: CAATCTGAATTCCGGTCTCCC
DNA 2: TGGTGGCTACGACGGGATT
B22: GAUCGUC (DNA:RNA)
RNA: B1 RNA with U25G, A27U, C29G, G30U
DNA 1: CAATCTGAATTCCGGTCTCCC
DNA 2: TGGTGGCTACGACGGGATT
B23: AUUACAA (DNA:RNA)
RNA: B1 RNA with U25A, A26U, A27U, C28A, G30A, C31A
DNA 1: CAATCTGAATTCCGGTCTCCC
DNA 2: TGGTGGCTACGACGGGATT
B24: CCUAUUU (DNA:RNA)
RNA: B12 RNA with G25C, G26C, G27U, U28A, G31U
DNA 1: CAATCTGAATTCCGGTCTCCC
DNA 2: TGGTGGCTACGACGGGATT
B25: CUUAUAA (DNA:RNA)
RNA: B12 RNA with G25C, G26U, G27U, U28A, U30A, G31A
DNA 1: CAATCTGAATTCCGGTCTCCC
DNA 2: TGGTGGCTACGACGGGATT
B26: CGGGUAA (DNA:RNA)
RNA: B12 RNA with G25C, U28G, U30A, G31A
DNA 1: CAATCTGAATTCCGGTCTCCC
DNA 2: TGGTGGCTACGACGGGATT
B27: CAGCGAG (DNA:RNA)
RNA: B12 RNA with G25C, G26A, U28C, U29G, U30A
DNA 1: CAATCTGAATTCCGGTCTCCC
DNA 2: TGGTGGCTACGACGGGATT
B28: CGGGGUU (DNA:RNA)
RNA: B12 RNA with G25C, U28G, U29G, G31U
DNA 1: CAATCTGAATTCCGGTCTCCC
DNA 2: TGGTGGCTACGACGGGATT
B29: GGGGGGU (DNA:RNA)
RNA: B12 RNA with U28G, U29G, U30G, G31U
DNA 1: CAATCTGAATTCCGGTCTCCC
DNA 2: TGGTGGCTACGACGGGATT
B30: CCGGGGU (DNA:RNA)
RNA: B12 RNA with G25C, G26C, U28G, U29G, U30G, G31U
DNA 1: CAATCTGAATTCCGGTCTCCC
DNA 2: TGGTGGCTACGACGGGATT
B31: GGGGUUU (DNA:RNA)
RNA: B12 RNA with U28G, G31U
DNA 1: CAATCTGAATTCCGGTCTCCC
DNA 2: TGGTGGCTACGACGGGATT
B32: GGGGGUU (DNA:RNA)
RNA: B12 RNA with U28G, U29G, G31U
DNA 1: CAATCTGAATTCCGGTCTCCC
DNA 2: TGGTGGCTACGACGGGATT
B33: GCGGGGU (DNA:RNA)
RNA: B12 RNA with G26C, U28G, U29G, U30G, G31U
DNA 1: CAATCTGAATTCCGGTCTCCC
DNA 2: TGGTGGCTACGACGGGATT
B34: GCGGGUU (DNA:RNA)
RNA: B12 RNA with G26C, U28G, U29G, G31U
DNA 1: CAATCTGAATTCCGGTCTCCC
DNA 2: TGGTGGCTACGACGGGATT
B35: CGGGGGU (DNA:RNA)
RNA: B12 RNA with G25C, U28G, U29G, U30G, G31U
DNA 1: CAATCTGAATTCCGGTCTCCC
DNA 2: TGGTGGCTACGACGGGATT
B36: GGUUUUU (DNA:RNA)
RNA: B12 RNA with G27U, G31U
DNA 1: CAATCTGAATTCCGGTCTCCC
DNA 2: TGGTGGCTACGACGGGATT

Where a chain is given by its changes, count along the chain named. The full ranking holds about 16,000 sequences; the median of “ka relative to ugcaugu” is about 0.0091, and the highest 2% start at about 0.032. This excerpt belongs to a sample that is enriched for the highest values.

The target of this assay is T1, RBFOX1 RRM (Homo sapiens, UniProt Q9NWB1 109-208).
T1 sequence: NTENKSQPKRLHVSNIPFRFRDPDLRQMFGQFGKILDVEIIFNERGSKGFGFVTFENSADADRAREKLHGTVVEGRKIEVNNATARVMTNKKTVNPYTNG
Description: EMSA; HiTS-Eq, 1 nM pool, 10 min; buffer printed only for the single-RNA assays: 10 mM Tris pH 7.5, 150 mM NaCl, 3.4 mM EDTA, 0.001% NP-40, 30 C. The settings on record: tags: His6 N-terminal (pET28a); label: 5' 32P. Put shortly:
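Purified RbFox RRM, wild type or mutant, was incubated for 10 min in 50 µL with 1 nM of a 5′-radiolabelled RNA pool carrying 7 randomized nucleotides, whose flanks were annealed to DNA oligonucleotides, over a series of increasing protein concentrations. Unbound RNA was resolved on 8% native PAGE, cut out, reverse-transcribed, barcoded by PCR and sequenced on an Illumina HiSeq 2500. Relative association constants were derived from changes in read counts for each RNA species versus the control reaction and normalised to the cognate motif.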
A general note: In EMSA bound probe runs differently from free probe, usually more slowly.
On to B1, for which the binding signal is 0.0039 KA relative to UGCAUGU.
To B2 belongs 0.000994 KA relative to UGCAUGU.
To B3 belongs 0.0162 KA relative to UGCAUGU.
Then B4, with 0.0057 KA relative to UGCAUGU; and B5, with 0.00711 KA relative to UGCAUGU.
B6: the binding signal was 0.00971 KA relative to UGCAUGU.
To B7 belongs 0.00984 KA relative to UGCAUGU.
On to B8, for which the binding signal is 0.0247 KA relative to UGCAUGU.
To B9 belongs 0.00708 KA relative to UGCAUGU.
Then B10, with 0.0284 KA relative to UGCAUGU; and B11, with 0.013 KA relative to UGCAUGU.
To B12 belongs 0.0349 KA relative to UGCAUGU; to B13, 0.0323 KA relative to UGCAUGU; to B14, 0.0393 KA relative to UGCAUGU.
For B15, the binding signal is 0.0128 KA relative to UGCAUGU.
To B16 belongs 0.0324 KA relative to UGCAUGU; to B17, 0.0137 KA relative to UGCAUGU; to B18, 0.0316 KA relative to UGCAUGU.
Then B19, with 0.0196 KA relative to UGCAUGU; and B20, with 0.0114 KA relative to UGCAUGU.
Take B21: the binding signal is 0.0265 KA relative to UGCAUGU.
To B22 belongs 0.0199 KA relative to UGCAUGU; to B23, 0.000272 KA relative to UGCAUGU; to B24, 0.00115 KA relative to UGCAUGU.
To B25 belongs 0.00174 KA relative to UGCAUGU; to B26, 0.0192 KA relative to UGCAUGU.
B27: the binding signal is 0.00935 KA relative to UGCAUGU.
Then B28, with 0.0339 KA relative to UGCAUGU.
To B29 belongs 0.0254 KA relative to UGCAUGU; to B30, 0.0122 KA relative to UGCAUGU.
Then B31, with 0.046 KA relative to UGCAUGU; and B32, with 0.0471 KA relative to UGCAUGU.
B33: the binding signal was 0.0285 KA relative to UGCAUGU.
To B34 belongs 0.0192 KA relative to UGCAUGU.
To B35 belongs 0.0227 KA relative to UGCAUGU; to B36, 0.00799 KA relative to UGCAUGU.
